Experimental findings from PubChem BioAssay (EPA / NIEHS) are described below.

“And” between values parts separate entries of the source, which are not always exact repeats. Equal entries are not always repeated. The source holds several records for some structures; these can differ, active in one and inactive in another. The source made the active and inactive calls. Rule for the calls: active = hit-call score of the fitted dose curve at least 0.9, where 1 is the maximum; inactive = score below 0.9.

This assay can be described thus: CCTE_Shafer_MEA_acute_burst_percentage_mean: CCTE's Neural Acute Assay for Percentage of Spikes in a Burst, Shafer Lab (AID 2284017).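 For AC50: curve fitted for loss of signal so potency reflects decreased burst percentage.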 As to the method:
CCTE_Shafer_MEA_acute assay is conducted using Axion Biosystems 48 well microelectrode array (MEA) plates and Maestro recording system. Each well of the MEA plate contains a grid of 16 microelectrodes embedded in the culture surface. Electrically active cells, such as neurons, can be cultured over the electrodes, and electrical activity in these cells can be recorded extracellularly. The spontaneous firing of neurons is captured from each electrode on a microsecond timescale providing both temporally and spatially precise data. […] The CCTE_Shafer_MEA_acute assay uses primary cultures of rat cortical neurons. As these cultures mature over time, neural networks develop functional activity and form cohesive networks in which electrical activity can be highly coordinated. Baseline 40-minute recordings are made on days post-plating 13 or 15, followed by a secondary 40-minute recording after chemical exposure.CCTE_Shafer_MEA_acute_burst_percentage_mean is a component of the CCTE_Shafer_MEA_acute assay. It measures the percentage of spikes (action potential firing) in a single-electrode burst (temporally-clustered groups of spikes) as the number of spikes in bursts divided by the total number of spikes during a recording in a microelectrode array (MEA) using Axion Biosystems Maestro 768 channel amplifier with the AxIS adaptive spike detector. The average of the burst percentages across electrodes is calculated to report a well-level value. The recordings before and after chemical treatment are used to calculate a percent change in the mean burst percentage in each well.Data from the assay component CCTE_Shafer_MEA_acute_burst_percentage_mean was analyzed into 1 assay endpoint. This assay endpoint, CCTE_Shafer_MEA_acute_burst_percentage_mean, was analyzed in the negative analysis fitting direction relative to DMSO as the negative control and baseline of activity. Using a type of functional reporter, gain or loss-of-signal activity can be used to understand electrical activity.
Spontaneous activity in the cortical cultures was recorded using an Axion Biosystems Maestro 768 channel amplifier and Axion Integrated Studios (AxIS) v1.8 (or later) software. The amplifier recorded from all channels simultaneously (gain = 1200 x; sampling rate = 12.5 kHz/channel): raw signals were filtered with a Butterworth band-pass filter (300-5000 Hz), which filters out slower local field potentials leaving only fast potentials, i.e., "spikes", arising from extracellular currents associated with action potentials (Pine 2006; Wheeler and Nam 2011). On-line spike detection of filtered signals was conducted with the AxIS adaptive spike detector, using a threshold of 8x the root mean squared (rms) noise on each channel. Any electrodes with rms noise levels greater than 5 uV were grounded (e.g., no data were recorded). Once grounded, an electrode was grounded for the duration of the experiment. All recordings were conducted at 37 C. Wells were deemed usable if on the day of the exposure >/= 10 electrodes were active (defined as >/= 5 spikes/min). On DIV 13 or 15, a minimum of three wells from one cortical culture preparation were treated with each compound (0.03-40 uM). Prior to recording baseline activity, each mwMEA plate was placed in the Maestro at 37 C and allowed to sit for 20 min while firing rates stabilized. Baseline activity (40 min) was recorded before the addition of each compound. An additional 40 min of spontaneous activity was recorded in the presence of each compound. Changes in network parameters relative to baseline were assessed following compound treatment.
For `ClC1C(Cl)C(Cl)C(Cl)C(Cl)C1Cl` (stereo not given), the AC50 – broadly, the concentration giving half of the maximal activity seen – was 1.53 µM (active).

Take `CNC(=O)/C=C(\C)OP(=O)(OC)OC`: the compound was classed as inactive. Turning to `Oc1ccc(Cl)cc1Cc1ccccc1`, the AC50 is 2.55 µM (active).

With `CC[C@H](C)[C@H]1O[C@]2(C=C[C@@H]1C)C[C@@H]1C[C@@H](C/C=C(\C)[C@@H](O[C@H]3C[C@H](OC)[C@@H](O[C@H]4C[C@H](OC)[C@@H](O)[C@H](C)O4)[C@H](C)O3)[C@@H](C)/C=C/C=C3\CO[C@@H]4[C@H](O)C(C)=C[C@@H](C(=O)O1)[C@]34O)O2` (tested in a mixture with another compound), the AC50 was 0.0165 µM (active).

For `O=S1OCC2C(CO1)C1(Cl)C(Cl)=C(Cl)C2(Cl)C1(Cl)Cl` (stereo not given), the outcome was inactive and the AC50 is 25.5 µM (active).

For the compound `O=[N+]([O-])/N=C1\NCCN1Cc1ccc(Cl)nc1`, the compound was called inactive. The same measure, in the same setting: the entry for `O=S(=O)(O)C(F)(F)C(F)(F)C(F)(F)C(F)(F)C(F)(F)C(F)(F)C(F)(F)C(F)(F)F` is “inactive”; for `O=C1c2ccccc2C(=O)N1SC(Cl)(Cl)Cl` it is “inactive”. Regarding `COP(=S)(OC)Oc1ccc(SC)c(C)c1`, the AC50 was 29.1 µM (active). Consider `Clc1ccccc1-c1nnc(-c2ccccc2Cl)nn1`, for which the result was inactive. As for `N#CN`, the compound was classed as inactive. As for `CCCN(CCC)c1c([N+](=O)[O-])cc(C(F)(F)F)cc1[N+](=O)[O-]`, the AC50 was 5.5 µM (active). `CNC(=O)CSP(=S)(OC)OC`: the compound was called inactive. In the case of `CC(C)OC(=O)Nc1cccc(Cl)c1`, the concentration at half-maximal activity (AC50) was 20 µM (active). Same read-out and setting: the figure for `CC1(C)C(C=C(Cl)Cl)C1C(=O)OC(C#N)c1ccc(F)c(Oc2ccccc2)c1` (stereo not given) is 210 nM (active) and 1.95 µM (active); for `N#Cc1c(Cl)c(Cl)c(Cl)c(C#N)c1Cl` it is 6.9 µM (active). Regarding `CCC(C)Nc1c([N+](=O)[O-])cc(C(C)(C)C)cc1[N+](=O)[O-]` (stereo not given), the compound was called inactive. Take `CC(C)N(C(=O)COc1nnc(C(F)(F)F)s1)c1ccc(F)cc1`: the concentration at half-maximal activity (AC50) is 30.6 µM (active) and 15 µM (active).

Take `CCC(C)(C)C(=O)OC1=C(c2ccc(Cl)cc2Cl)C(=O)OC12CCCCC2`: the AC50 is 3.59 µM (active) and the compound was classed as inactive.

On to `CCCN(CCOc1c(Cl)cc(Cl)cc1Cl)C(=O)n1ccnc1`, for which the half-maximal activity concentration (AC50) is 34.6 µM (active). For `O=C(O)CCCOc1ccc(Cl)cc1Cl`, the outcome was inactive. Turning to `Oc1cc(Cl)ccc1Oc1ccc(Cl)cc1Cl`, the AC50 was 12.7 µM (active). On to `C[C@H]1[C@H](c2ccc(Cl)cc2)SC(=O)N1C(=O)NC1CCCCC1`, for which the concentration at half-maximal activity (AC50) was 19.8 µM (active).
